Measured values published in PubChem BioAssay (NCATS).
Inconclusive results are not listed. Activity calls are given as the source filed them. The call rests on the fitted dose curve; in most records, active means well fitted inhibition curve with a large enough effect; inconclusive means small, poorly fitted or top-dose-only effect; inactive means flat fitted curve, though single readings scatter. Bridge positions count the residues as written; N and C are the ends. Square brackets hold non-standard residues; d marks the D form. Peptide text beside a SMILES is read from it. * marks the point of attachment. ξ: configuration not given here. ξDab(CH2SO3H) = NC(CCNCS(=O)(=O)O)C(=O)O; Heptanoyl(6-Me) = CC(C)CCCCC(=O)*; Dab = NCC[CH](N)C(=O)O

Target: Luciferin 4-monooxygenase (Photinus pyralis) (UniProt P08659)
Sequence (P08659 whole entry, looked up): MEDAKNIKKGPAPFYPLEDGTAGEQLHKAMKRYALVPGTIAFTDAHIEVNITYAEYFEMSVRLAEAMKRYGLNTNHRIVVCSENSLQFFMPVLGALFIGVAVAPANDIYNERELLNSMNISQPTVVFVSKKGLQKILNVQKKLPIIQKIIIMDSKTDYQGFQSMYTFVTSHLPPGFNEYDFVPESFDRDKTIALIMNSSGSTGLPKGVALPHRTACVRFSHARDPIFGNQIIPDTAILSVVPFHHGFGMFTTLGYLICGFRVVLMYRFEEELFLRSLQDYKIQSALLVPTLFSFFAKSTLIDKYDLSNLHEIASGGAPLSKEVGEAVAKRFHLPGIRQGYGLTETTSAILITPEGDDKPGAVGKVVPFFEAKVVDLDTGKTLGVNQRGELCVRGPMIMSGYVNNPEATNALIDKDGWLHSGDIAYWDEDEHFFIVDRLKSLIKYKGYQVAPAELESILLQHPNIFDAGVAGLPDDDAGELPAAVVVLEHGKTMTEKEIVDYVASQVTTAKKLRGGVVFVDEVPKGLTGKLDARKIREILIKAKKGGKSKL
Test: Biochemical firefly luciferase enzyme assay for NPC (AID 624030);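 further: 0% = DMSO and -100% = full luciferase inhibition by PTC124 control; nearly all actives have a fitted effect of over 70% in size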
Conditions: purified P. pyralis luciferase, luminescence, 5 min; series mostly up to 58.6 µM; activity change, negative = inhibition: at the top concentration
Source text: Charcot-Marie-Tooth-Association [CMTA] National Center for Advancing Translational Sciences [NCATS] Charcot-Marie-Tooth (CMT) disease was first characterized by Jean-Martin Charcot and Pierre Marie in France and, independently, by Howard Henry Tooth in England in 1886. CMT is one of the most common inherited neurological diseases, affecting approximately 1 in 2,500 Americans. […] The most prevalent type of CMT is known as CMT1A and caused by a duplication of the PMP22 gene which leads to over-expression of this protein. PMP22 is a glycosylated intrinsic membrane protein accounting for 2-5% of the myelin protein content, and its over-expression results in demyelination and subsequently axonal loss. A pair of cellular transcription-based assays was developed in the S16 rat Schwann cell lines (Hai, M., et al., 2002) stably transfected with orthogonal reporters - firefly luciferase (Fluc) and beta-lactamase (beta-Lac) - whose expression is driven by an intronic regulatory element of the PMP22 gene (Jones, E.A., et al., 2011) to recapitulate endogenous expression of PMP22. A comprehensive library of approved drugs, the NCGC Pharmaceutical Collection (Huang, R., et al., 2011), was screened in the cross-validating platform of the orthogonal reporter assays to identify drug modulators inhibitory towards PMP22 expression. A set of counter-screens was devised to address non-specific activity of the library. An ATP-dependent CellTiter-Glo assay (developed by Promega Corp) was utilized to control cell viability. In addition, biochemical Fluc enzyme assay was performed to assess direct inhibition of the Fluc enzymatic activity. References Hai, M., Muja, N., DeVries, G.H., Quarles, R.H. and Patel, P.I. Comparative analysis of Schwann cell lines as model systems for myelin gene transcription studies. J Neurosci Res, 2002. 69(4): pp 497-508 Huang, R., Southall, N., Wang, Y., Yasgar A., Shinn P., Jadhav, A. , Nguyen, D.-T. and Austin, C.P., The NCGC pharmaceutical collection: a comprehensive resource of clinically approved drugs enabling repurposing and chemical genomics. Sci Transl Med, 2011. 3(80): p. 80ps16.
Compounds were transferred to the plates in 23nl, and one microliter/well luciferase enzyme-buffer solution (10 nM P. pyralis luciferase and 50 mM Tris Acetate final concentrations) was dispensed yielding a final reaction volume of […]. Luciferase luminescence was measured by a ViewLux plate reader within 5 minutes of enzyme-buffer addition. The % activity was determined by normalizing to the average readings of PTC124 (a positive control) relative to DMSO (0% Activity). The concentration-effect curves were then classified based on curve quality (r2), response magnitude and degree of measured activity.

Activity change, negative = inhibition, inactive:
Cc1c(N)nc([C@@H](CC(N)=O)NC[C@H](N)C(N)=O)nc1C(=O)N[C@H](C(=O)N[C@@H](C)[C@@H](O)[C@@H](C)C(=O)N[C@H](C(=O)NCCc1nc(-c2nc(C(=O)NCCCN[C@H](C)c3ccccc3)cs2)cs1)[C@H](C)O)[C@@H](O[C@H]1O[C@@H](CO)[C@H](O)[C@@H](O)[C@H]1O[C@H]1O[C@@H](CO)[C@@H](O)[C@H](OC(N)=O)[C@H]1O)c1cnc[nH]1 1.68%
CC(=O)O[C@@H]1C(=O)O[C@H]2[C@@H]1OC(=O)[C@@H]2OC(C)=O -14.5%
CC(=O)OCC1=C(C(=O)O)N2C(=O)C(NC(=O)Cc3ccccc3)C2SC1 (stereo not given) -3.58%
CC12C=CC(=O)C=C1CCC1C2C(O)CC2(C)C1CCC2(O)C(=O)COC(=O)CCC(=O)O (stereo not given) -0.0354%
CO[C@]1(NC(=O)Cc2cccs2)C(=O)N2C(C(=O)O)=CC(COC(N)=O)S[C@H]21 (stereo not given in full) -6.72%
CO/N=C1\C[C@]2(C[C@@H]3C[C@H](C/C=C(/C)C[C@@H](C)/C=C\C=C4\CO[C@@H]5[C@@H](O)C(C)=C[C@@H](C(=O)O3)[C@]45O)O2)O[C@@H](/C(C)=C/C(C)C)[C@H]1C -2.95%
CO[C@@H]1[C@@H]([C@H](C)[C@@H]2O[C@@]3(CC[C@@](C)([C@H]4CC[C@@](C)([C@H]5O[C@H]([C@H]6O[C@](C)(O)[C@H](C)C[C@@H]6C)C[C@H]5O[C@H]5C[C@@H](OC)[C@H](OC)[C@@H](C)O5)O4)O3)C[C@@H](O)[C@@H]2C)O[C@@](O)(CC(=O)O)[C@H](C)[C@H]1OC -1.07%
CC(C)(S)C(=O)NC(CS)C(=O)O (stereo not given) -6.64%
Fc1ccc(C2CCNCC2COc2ccc3c(c2)OCO3)cc1 (stereo not given) 8.57%
COCC1=C(C(=O)OC(C)OC(=O)OC(C)C)N2C(=O)C(NC(=O)/C(=N\OC)c3csc(N)n3)C2SC1 (stereo not given) 1.77%
CC(=O)O[C@H]1CC[C@@]2(C)C(=CCC3C2CC[C@]2(C)C(c4cccnc4)=CCC32)C1 (stereo not given in full) 2.55%
CC1CC2C3CCC4=CC(=O)C=C[C@@]4(C)[C@]3(F)C(O)C[C@]2(C)[C@]1(O)C(=O)COP(=O)(O)O (stereo not given in full) 29.4%
O=C1OC2C(O)C(O)OC2C1O (stereo not given) -1.14%
CN[C@H](CC(C)C)C(=O)N[C@H]1C(=O)N[C@@H](CC(N)=O)C(=O)N[C@H]2C(=O)N[C@H]3C(=O)N[C@H](C(=O)N[C@H](C(=O)O)c4cc(O)cc(O)c4-c4cc3ccc4O)[C@H](O)c3ccc(c(Cl)c3)Oc3cc2cc(c3O[C@@H]2OC(CO)[C@@H](O)[C@H](O)[C@H]2O[C@H]2C[C@](C)(N)[C@H](O)[C@H](C)O2)Oc2ccc(cc2Cl)[C@H]1O (stereo not given in full) -5.7%
CC(=O)O[C@H]1C[C@@H]2CC[C@@H]3[C@H](CC[C@]4(C)[C@H](OC(C)=O)[C@@H](N5CC[N+](C)(C)CC5)C[C@@H]34)[C@@]2(C)C[C@@H]1N1CC[N+](C)(C)CC1 7.44%
C[C@@H]1O[C@@]2(CS1)CN1CCC2CC1 -0.752%
CO/N=C(\C(=O)N[C@@H]1C(=O)N2C(C(=O)O)=C(Cn3nnc(C)n3)CS[C@H]12)c1csc(N)n1 0.691%
CC#CCC(C)[C@H](O)/C=C/C1[C@H](O)C[C@@H]2C/C(=C\CCCC(=O)O)C[C@H]12 (stereo not given in full) 0.3%
C#C[C@@]1(OC(C)=O)CC[C@H]2[C@@H]3CCC4=CC(=O)CC[C@@H]4[C@H]3CC[C@@]21C 0.854%
CC[C@@H]1OC(=O)C[C@H](O)[C@@H](C)[C@@H](O[C@H]2O[C@@H](C)[C@H](O[C@@H]3C[C@](C)(O)[C@H](O)[C@@H](C)O3)[C@@H](N(C)C)[C@@H]2O)[C@@H](C=O)C[C@@H](C)C(=O)/C=C/C(C)=C[C@@H]1CO[C@H]1O[C@@H](C)[C@H](O)[C@H](OC)[C@@H]1OC 1.17%
CCCC(=O)O[C@]1(C(=O)COC(=O)CC)CC[C@@H]2[C@@H]3CCC4=CC(=O)CC[C@]4(C)[C@H]3[C@@H](O)C[C@@]21C 54.4%
C/C=C(/CC[C@@H](C)[C@H]1CCC2C3=CC[C@H]4[C@H](C)[C@@H](O)CC[C@]4(C)C3CC[C@@]21C)C(C)C (stereo not given in full) 0.561%
c1ccc(C(OC2CCCN(CCc3ccc4c(c3)OCO4)C2)c2ccccc2)cc1 (stereo not given) 0.0642%
CC(=O)SC1CC2=CC(=O)CCC2(C)C2CCC3(C)C(CCC34CCC(=O)O4)C12 (stereo not given) -6.55%
CC(CN1CCOCC1)C(Cc1ccccc1)(Cc1ccccc1)C(=O)N1CCCC1 (stereo not given) 3.31% [at 123 µM]
O=C(CO)NCCCOc1cccc(CN2CCCCC2)c1 1.63%
CCN(CCO)CCn1c(Cc2ccccc2)nc2c1c(=O)n(C)c(=O)n2C -2.58%
CC(C)(C)NC(=O)[C@H]1CC[C@H]2[C@@H]3CC=C4C=C(C(=O)O)CC[C@@]4(C)[C@H]3CC[C@]12C -5.42%
CC(C)=CCC/C(C)=C\CC/C(C)=C\CC/C(C)=C\CC1=C(C)C(=O)c2ccccc2C1=O -5.07%
CCC(C)C1NC(=O)C(Cc2ccc(O)cc2)NC(=O)C(N)CSSCC(C(=O)N2CCCC2C(=O)NC(CC(C)C)C(=O)NCC(N)=O)NC(=O)C(CC(N)=O)NC(=O)C(CCC(N)=O)NC1=O (stereo not given) -9.2%
CCC1NC(=O)C(NC(=O)c2ncccc2O)C(C)OC(=O)C(c2ccccc2)NC(=O)C2CC(=O)CCN2C(=O)C(Cc2ccccc2)N(C)C(=O)C2CCCN2C1=O (stereo not given) 0.435%
CCC(C)C1NC(=O)C(CCNCS(=O)(=O)O)NC(=O)C(NC(=O)C(CCNCS(=O)(=O)O)NC(=O)C(NC(=O)C(CCNCS(=O)(=O)O)NC(=O)CCCCC(C)C)C(C)O)CCNC(=O)C(C(C)O)NC(=O)C(CCNCS(=O)(=O)O)NC(=O)C(CCNCS(=O)(=O)O)NC(=O)C(C(C)CC)NC1=O (stereo not given) ({Heptanoyl(6-Me)}-[ξDab(CH2SO3H)]T[ξDab(CH2SO3H)][Dab][ξDab(CH2SO3H)]II[ξDab(CH2SO3H)][ξDab(CH2SO3H)]T; lactam 4-C; configuration not given here) 3.87%
C(=C1NCCN1)c1cccc2ccccc12 0.0122%
CO/N=C(\C(=O)N[C@@H]1C(=O)N2C(C(=O)OCOC(=O)C(C)(C)C)=C(C)CS[C@H]12)c1csc(N)n1 1.8%
CCC(=O)OC1CCC2C3CCc4cc(O)ccc4C3CCC12C (stereo not given) -8.38%
CCC(Oc1ccccc1)C(=O)NC1C(=O)N2C1SC(C)(C)C2C(=O)O (stereo not given) -1.39%
COc1cc2c(cc1OC)[C@@H](Cc1cc(OC)c(OC)c(OC)c1)[N@+](C)(CCCOC(=O)CC/C=C/CCC(=O)OCCC[N@+]1(C)CCc3cc(OC)c(OC)cc3[C@H]1Cc1cc(OC)c(OC)c(OC)c1)CC2 4.86%
CC[C@H](c1ccccc1)c1noc(CCN(CC)CC)n1 -17%
O=CC(O)C(O)C(O)C(O)CO (stereo not given) -0.114%

Potency, inactive:
NCCCCC(NC(=O)C1CCCN1C(=O)C1CSSCC(N)C(=O)NC(Cc2ccc(O)cc2)C(=O)NC(Cc2ccccc2)C(=O)NC(CCC(N)=O)C(=O)NC(CC(N)=O)C(=O)N1)C(=O)NCC(N)=O (stereo not given)
